PubChem BioAssay (NCI)
The panel holds about 83,000 compounds, 20% with a hit somewhere; the sample as a whole holds those more often.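 Interpretation: 100, growth as untreated; towards 0, rising growth inhibition; 0, no net growth; 0 to -100, cell death. Compounds scoring below 10 were considered active.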 Unmarked numbers belong to inactive results. The source made the active and inactive calls.

What was measured:
Assay in all cases: NCI-60 one-dose screen, 48 h (100 = growth as untreated, 0 = no growth, -100 = all killed)
[1] = system: SR leukemia; conditions: 10 µM unless noted
[2] = system: RPMI-8226 leukemia; conditions: 10 µM unless noted
[3] = system: OVCAR-8 ovarian; conditions: 10 µM unless noted
[4] = system: OVCAR-5 ovarian; conditions: 10 µM unless noted
[5] = system: OVCAR-4 ovarian; conditions: 10 µM
[6] = system: OVCAR-3 ovarian; conditions: 10 µM unless noted
[7] = system: HS 578T breast; conditions: 10 µM unless noted
[8] = system: NCI/ADR-RES ovarian; conditions: 10 µM unless noted
[9] = system: T-47D breast; conditions: 10 µM unless noted
[10] = system: BT-549 breast; conditions: 10 µM unless noted
[11] = system: MDA-MB-435 melanoma; conditions: 10 µM unless noted
[12] = system: SW-620 colon; conditions: 10 µM unless noted
[13] = system: MCF7 breast; conditions: 10 µM unless noted
[14] = system: HCT-116 colon; conditions: 10 µM unless noted
[15] = system: HCC-2998 colon; conditions: 10 µM unless noted
[16] = system: KM12 colon; conditions: 10 µM unless noted
[17] = system: IGROV1 ovarian; conditions: 10 µM unless noted
[18] = system: SK-OV-3 ovarian; conditions: 10 µM unless noted

| SMILES | growth [1] | growth [2] | growth [3] | growth [4] | growth [5] | growth [6] | growth [7] | growth [8] | growth [9] | growth [10] | growth [11] | growth [12] | growth [13] | growth [14] | growth [15] | growth [16] | growth [17] | growth [18] |
| --- | --- | --- | --- | --- | --- | --- | --- | --- | --- | --- | --- | --- | --- | --- | --- | --- | --- | --- |
| Clc1ccc(N2CCN(CCCN3CCN(c4cccc(Cl)c4)CC3)CC2)cc1 | 15.4% | 24.9% | 70.7% | 78.9% | 55.7% | 66.4% | 103% | 65.5% | 40.2% | 29.4% | 62.4% | 66.5% | 44.6% | 36.6% | 66.8% | 59.5% | – | – |
| O=C(O)c1ccccc1C(F)(F)F | 92.4% | 59% | 105% | 97.2% | 101% | 97.9% | 89.7% | 80.8% | 76.5% | – | 107% | 98.7% | 92.8% | 91.2% | – | 96.3% | – | – |
| COc1ccc2c(c1)c(-c1noc(C(=O)c3cn(C)c4ncc(Br)cc34)n1)cn2C | 64% | 62.2% | 74.4% | 80.4% | 42.9% | 30.5% | 27.8% | 59.7% | – | – | 63.1% | 43.6% | – | 50.3% | 92.9% | 66.7% | 54.3% | – |
| CC[C@@H]1NC(=O)[C@@H]2CCCCN2C(=O)[C@@H]2CCCN2C(=O)[C@@H](NC(=O)[C@H](Cc2cc(F)cc(F)c2)NC(=O)Nc2ccc(C3CC3)cc2F)[C@H](C)OC(=O)[C@@H]2C[C@@H](C)CN2C1=O | 15.1% | 12.8% | 13.2% | -1.92% (active) | 7.84% (active) | 6.44% (active) | – | 14% | 7.13% (active) | 5.79% (active) | – | 27% | 13.4% | 4.17% (active) | -14.1% (active) | 17% | 28.5% | – |
| COc1ccc(C(=O)CSc2nnc(-c3cc(-c4ccccc4)nc4ccccc34)o2)cc1 | 96.3% | 121% | 103% | 105% | 107% | 109% | – | 103% | 108% | 105% | 106% | 107% | – | 101% | 118% | 105% | 102% | – |
| COc1c(B(O)O)cccc1-c1nc2ccc3[nH]ncc3c2c2c1CCC2 | 67.8% | 60.1% | 61.2% | 89.9% | 80.7% | 89.8% | – | 81.4% | 48% | 60% | 64% | 54.8% | 74.4% | 47.3% | 88.8% | 51.3% | 42% | – |
| COc1ccc(NC(=S)NNc2ccc(-c3ccc(OC)c(OC)c3)nn2)cc1 | 98.1% | 103% | 101% | 103% | 100% | 110% | 95.8% | 111% | – | 98.5% | 107% | 102% | 96.5% | 102% | 109% | 104% | 103% | – |
| CCc1cccc(Cl)c1 | 103% | 101% | 104% | 105% | – | 110% | 118% | 103% | 107% | 92% | 107% | 111% | 99.4% | 104% | 106% | 101% | 100% | 107% |
| C=C(CN=[N+]=[N-])[C@@H]1CC[C@]2(C)[C@H](CC[C@@H]3[C@H]4[C@H]5OC(=O)[C@@]4(CCC5(C)C)CC[C@]32C)[C@@]1(C)CCC#N | 64% [100 µM] | 57% [100 µM] | 92.2% [100 µM] | 98.3% [100 µM] | – | 82.5% [100 µM] | 88.5% [100 µM] | 90.8% [100 µM] | 55.6% [100 µM] | 78.7% [100 µM] | 76.3% [100 µM] | 87.3% [100 µM] | 64.5% [100 µM] | 47.3% [100 µM] | 89.3% [100 µM] | 81.7% [100 µM] | 106% [100 µM] | 75.4% [100 µM] |
